Records with an inconclusive call do not appear. Active and inactive are the calls of the source. Unless noted, calls follow the shape of the dose curve; as a rule, active = well fitted curve in the direction sought with a large enough effect in the repeat runs; inconclusive = weak or mixed curves; inactive = no such curve, though single readings can be large; an effect the other way counts as inactive or inconclusive.
What was measured:
[1] = A CellTox Green Cytotoxicity Assay to monitor cytotoxicity in HEK293 cells - 32 hour (AID 1224881); also: nearly all actives have a fitted effect of over 40% in size; also: potency is read from the fitted curve at half-maximal effect
Method in brief: (§1)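 HEK293 cells premixed with CellTox Green dye were seeded at 600 cells/well and left 5 h at 37 C/5% CO2 before pin transfer of 23 nL compound in DMSO. Fluorescence from dye bound to dead-cell DNA was read during 40 h treatment.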

[2] = A CellTox Green Cytotoxicity Assay to monitor cytotoxicity in HepG2 cells - 32 hour (AID 1224883); also: nearly all actives have a fitted effect of over 50% in size; also: potency is read from the fitted curve at half-maximal effect
Method in brief: (§2)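 HepG2 cells were seeded together with the CellTox Green dye at 600 cells/well, left 5 h at 37 C/5% CO2, then given compounds in DMSO. Fluorescence from dye bound to dead-cell DNA was read repeatedly over 40 h of treatment at 37 C.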

[3] = A CellTox Green Cytotoxicity Assay to monitor cytotoxicity in HEK293 cells - 8 hour (AID 1224884); also: nearly all actives have a fitted effect of over 35% in size
Method in brief: as §1

[4] = qHTS RealTime-Glo MT Cell Viability Assay in HepG2 cells - 16 hour (AID 1224885); also: nearly all actives have a fitted effect of over 50% in size
Method in brief: (§3)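 Cell number in HepG2 cultures estimated from NanoLuc luminescence generated by metabolic reduction of a prosubstrate by living cells. The homogeneous, nonlytic format allowed repeated reads at 0, 8, 16, 24, 32 and 40 h of compound exposure.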

[5] = qHTS RealTime-Glo MT Cell Viability Assay in HEK293 cells - 8 hour (AID 1224887); also: nearly all actives have a fitted effect of over 50% in size; also: potency is read from the fitted curve at half-maximal effect
Method in brief: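 HEK293 cells mixed with RealTime-Glo reagents (NanoLuc plus cell-permeant prosubstrate) at 600 cells/well, preincubated 5 h at 37 C/5% CO2, then given 23 nL compound in DMSO. Nonlytic luminescence from viable cells was read at 0, 8, 16, 24, 32 and 40 h.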

[6] = A CellTox Green Cytotoxicity Assay to monitor cytotoxicity in HEK293 cells - 16 hour (AID 1224888); also: nearly all actives have a fitted effect of over 35% in size
Method in brief: as §1

[7] = qHTS RealTime-Glo MT Cell Viability Assay in HepG2 cells - 0 hour (AID 1224889); also: nearly all actives have a fitted effect of over 50% in size
Method in brief: as §3

[8] = A CellTox Green Cytotoxicity Assay to monitor cytotoxicity in HepG2 cells - 8 hour (AID 1224890); also: nearly all actives have a fitted effect of over 45% in size
Method in brief: as §2

[9] = qHTS assay to identify small molecule antagonists of the estrogen receptor alpha (ER-alpha) signaling pathway using the BG1 cell line in the presence of 0.1 nM 17-beta-estradiol - cell viability counter screen (AID 1259241); also: nearly all actives have a fitted effect of over 40% in size
Method in brief: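 VM7Luc4E2 cells (endogenous ER-alpha, 4×ERE-luciferase), hormone-starved 5 days in charcoal-stripped FBS, were treated with compounds plus 0.1 nM 17beta-estradiol for 22 hr at 37C; viability read in same wells as CellTiter-Fluor live-cell protease fluorescence.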

[10] = qHTS assay to identify small molecule antagonists of the androgen receptor (AR) signaling pathway using the MDA cell line in the presence of 0.5 nM R1881 - cell viability counter screen (AID 1259242); also: nearly all actives have a fitted effect of over 45% in size
Method in brief: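 MDA-kb2 cells (human breast carcinoma, stably carrying MMTV-luciferase reporter) were exposed to compounds with 0.5 nM R1881 (final) for 16 hr at 37C, 0% CO2; viability then read as live-cell protease fluorescence (CellTiter-Fluor, 30 min) in the same wells.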

[11] = qHTS assay to identify small molecule HDAC inhibitors (AID 1259364); also: nearly all actives have a fitted effect of over 45% in size; also: potency is read from the fitted curve at half-maximal effect
Method in brief: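 Wild-type HCT-116 cells were plated overnight, exposed to compounds for 2 h at 37 °C, then given HDAC-Glo class I/II luminogenic reagent for 30 min at room temperature before luminescence was read.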

[12] = qHTS assay to identify small molecule HDAC inhibitors - cell viability counter screen (AID 1259365)
Method in brief: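 Wild-type HCT-116 cells were seeded at 1,500 per well, incubated overnight at 37 C, then exposed to compounds in DMSO for 2hr. Viability was read by CellTiter-Glo luminescence after 30min at room temperature.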

[13] = qHTS assay to identify small molecule antagonists of the sonic hedgehog signaling (Shh) pathway - cell viability counter screen (AID 1259367); also: nearly all actives have a fitted effect of over 55% in size
Method in brief: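 Using CellTiter-Fluor, viability of Gli1-Luc reporter 3T3 cells is read by fluorescence in the wells used for the Shh luciferase assay. Treatment lasts 23 hr with conditioned medium, then reagent 1 hr at 37C.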

[14] = qHTS assay to identify small molecule agonists of the sonic hedgehog signaling (Shh) pathway (AID 1259368; calls by dose curve; also: series mostly up to about 92 µM; nearly all actives have a fitted effect of over 15% in size)
Method in brief: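 NIH/3T3-derived 3T3Gli1-Luc cells carrying a stably integrated Gli1 response element–firefly luciferase reporter were plated, left 4 hr at 37 C, then given compounds in DMSO for 24 hr. Luminescence was read 30 min after adding luciferase reagent.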

[15] = qHTS RealTime-Glo MT Cell Viability Assay in HEK293 cells - 24 hour (AID 1224886); also: nearly all actives have a fitted effect of over 50% in size; also: potency is read from the fitted curve at half-maximal effect
Method in brief: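 Homogeneous bioluminescent viability format in HEK293 cells (600 cells/well). Following 5 h at 37 C/5% CO2, 23 nL compound was pintooled; the signal was measured repeatedly during 40 h incubation.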

[16] = molecular target: Estrogen receptor (Homo sapiens) (UniProt P03372); test: qHTS assay to identify small molecule antagonists of the estrogen receptor alpha (ER-alpha) signaling pathway using the BG1 cell line in the presence of 0.1 nM 17-beta-estradiol (AID 1259244); also: nearly all actives have a fitted effect of over 50% in size
Sequence of Estrogen receptor (Homo sapiens) (P03372 whole entry, looked up): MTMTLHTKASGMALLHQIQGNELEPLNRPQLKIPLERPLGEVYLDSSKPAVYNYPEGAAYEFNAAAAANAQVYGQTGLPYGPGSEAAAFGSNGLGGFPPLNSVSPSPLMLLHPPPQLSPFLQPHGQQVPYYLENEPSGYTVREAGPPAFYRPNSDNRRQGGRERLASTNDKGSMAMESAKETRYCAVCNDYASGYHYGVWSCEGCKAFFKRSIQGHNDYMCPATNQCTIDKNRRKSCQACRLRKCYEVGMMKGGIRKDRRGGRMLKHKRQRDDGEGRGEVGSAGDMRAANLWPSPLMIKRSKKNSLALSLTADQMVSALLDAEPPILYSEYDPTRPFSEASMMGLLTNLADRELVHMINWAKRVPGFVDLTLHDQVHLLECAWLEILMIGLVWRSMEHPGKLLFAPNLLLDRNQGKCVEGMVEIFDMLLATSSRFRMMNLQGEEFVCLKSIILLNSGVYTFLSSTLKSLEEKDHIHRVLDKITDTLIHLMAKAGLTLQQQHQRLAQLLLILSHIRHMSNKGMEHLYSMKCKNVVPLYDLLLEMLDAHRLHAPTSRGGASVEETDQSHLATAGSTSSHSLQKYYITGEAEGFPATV
Method in brief: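 VM7Luc4E2 cells (endogenous full-length ER-alpha, stable 4xERE-luciferase) were grown 5 days in phenol red-free medium with charcoal-stripped FBS, then exposed 22 h at 37C to compounds plus 0.1 nM (final) 17beta-estradiol; ONE-Glo luminescence read-out.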

[17] = A CellTox Green Cytotoxicity Assay to monitor cytotoxicity in HepG2 cells - 0 hour (AID 1224882); also: nearly all actives have a fitted effect of over 35% in size
Method in brief: as §2

[18] = qHTS assay to identify small molecule agonists of the sonic hedgehog signaling (Shh) pathway - cell viability counter screen (AID 1259366); also: nearly all actives have a fitted effect of over 50% in size
Method in brief: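 NIH/3T3-derived 3T3 Gli1-Luc cells (stable Gli1-responsive firefly luciferase reporter) were seeded, rested 4 hr at 37 C/5% CO2, then exposed to compounds in DMSO for 24 hr; viability was read by CellTiter-Fluor fluorescence in the same wells.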

[19] = qHTS assay to identify small molecule phospholipidosis (PLD) inducers (AID 1259344; active = well fitted curve in the direction sought with a large enough effect; an effect the other way counts as inactive or inconclusive; also: potency is read from the fitted curve at half-maximal effect)
Method in brief: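 Fluorescent phospholipid staining (LipidTOX Red) measured by automated microscopy in fixed HepG2 cells after 24 h treatment; nuclei counterstained with Hoechst 33342; amiodarone as reference inducer.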

[20] = molecular target: Androgen receptor (Homo sapiens) (UniProt P10275); test: qHTS assay to identify small molecule antagonists of the androgen receptor (AR) signaling pathway using the MDA cell line in the presence of 0.5 nM R1881 (AID 1259243); also: nearly all actives have a fitted effect of over 50% in size
Sequence of Androgen receptor (Homo sapiens) (P10275 whole entry, looked up): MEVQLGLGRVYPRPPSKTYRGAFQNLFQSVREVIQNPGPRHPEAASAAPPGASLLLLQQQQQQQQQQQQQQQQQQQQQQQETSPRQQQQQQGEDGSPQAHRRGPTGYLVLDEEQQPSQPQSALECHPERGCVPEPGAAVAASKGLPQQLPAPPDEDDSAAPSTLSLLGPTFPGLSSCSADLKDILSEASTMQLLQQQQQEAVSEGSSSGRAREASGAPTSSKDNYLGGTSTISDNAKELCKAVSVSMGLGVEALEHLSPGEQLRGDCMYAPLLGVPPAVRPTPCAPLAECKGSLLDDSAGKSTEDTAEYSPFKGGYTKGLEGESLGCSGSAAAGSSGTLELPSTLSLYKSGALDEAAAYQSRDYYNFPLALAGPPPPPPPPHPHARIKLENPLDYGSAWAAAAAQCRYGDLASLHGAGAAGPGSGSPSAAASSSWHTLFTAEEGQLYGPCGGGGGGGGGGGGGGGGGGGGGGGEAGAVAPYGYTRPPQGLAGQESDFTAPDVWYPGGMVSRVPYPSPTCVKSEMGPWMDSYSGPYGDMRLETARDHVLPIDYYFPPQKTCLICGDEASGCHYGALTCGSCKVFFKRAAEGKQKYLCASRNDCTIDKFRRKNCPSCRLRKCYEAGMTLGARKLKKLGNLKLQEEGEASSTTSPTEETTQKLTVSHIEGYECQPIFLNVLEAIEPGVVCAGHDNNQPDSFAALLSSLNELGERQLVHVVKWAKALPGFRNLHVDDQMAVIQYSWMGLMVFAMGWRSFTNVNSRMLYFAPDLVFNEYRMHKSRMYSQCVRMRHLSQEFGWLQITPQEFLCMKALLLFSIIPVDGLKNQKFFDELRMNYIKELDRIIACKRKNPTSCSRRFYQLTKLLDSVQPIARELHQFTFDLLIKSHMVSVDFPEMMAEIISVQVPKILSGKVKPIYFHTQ
Method in brief: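 MDA-kb2 human breast carcinoma cells carrying an MMTV-luciferase reporter (AR- and GR-responsive) were plated, rested 5 hr at 37C, dosed with compounds, then stimulated with 0.5 nM R1881 (final) for 16 hr; luminescence was read after ONE-Glo.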

Measured: Potency

CC[C@@H]1C[C@H](N(Cc2cc(C(F)(F)F)cc(C(F)(F)F)c2)C(C)=O)c2cc(C(F)(F)F)ccc2N1C(=O)OC(C)C
not listed: [15] | [16] | [17] | [18] | [19] | [20]
inactive: all other assays above

COC(Cc1ccccc1)OC
not listed: [12] | [17] | [18] | [19] | [20]
inactive: all other assays above

O=CNc1ccccc1
not listed: [2] | [5] | [16] | [19] | [20]
inactive: all other assays above

CCCCc1cc2ccccc2c(OCCN(C)C)n1
active: [1] 21.3 µM
not listed: [2] | [3] | [15] | [16] | [19] | [20]
inactive: all other assays above

Cn1c(=O)c2c(ncn2CC(O)CO)n(C)c1=O (stereo not given)
not listed: [2] | [5] | [20]
inactive: all other assays above

O=C1CCCCCO1
not listed: [17] | [19] | [20]
inactive: all other assays above

O=C1[C@H](CC[C@H](O)c2ccc(F)cc2)[C@@H](c2ccc(O)cc2)N1c1ccc(F)cc1
active: [15] 23.9 µM
not listed: [2] | [5] | [12] | [16] | [20]
inactive: all other assays above

Cl/C(=C\n1cncn1)c1ccc(Cl)cc1Cl
not listed: [2] | [5] | [12] | [16] | [20]
inactive: all other assays above

CN1CCC(=C2c3ccccc3C=Cc3ccccc32)CC1
active: [2] 26.8 µM
not listed: [5] | [7] | [12] | [16] | [17] | [20]
inactive: all other assays above

CCCCCOC(=O)c1ccc(O)cc1
active: [1] 49.6 µM | [15] 44.2 µM | [5] 44.2 µM | [11] 24.6 µM
not listed: [2] | [6] | [12] | [13] | [19] | [20]
inactive: all other assays above

CCOc1cc(OCC)c(C(=O)CCC(=O)O)cc1OCC
not listed: [17] | [20]
inactive: all other assays above

CNCC[C@@H](Oc1ccccc1C)c1ccccc1
not listed: [7] | [16] | [17] | [20]
inactive: all other assays above

CC[C@H](C)[C@H](N)C(=O)O
not listed: [17] | [20]
inactive: all other assays above

COc1cc(C(C)(C)C)c(O)c(C(C)(C)C)c1
active: [1] 43.6 µM
not listed: [2] | [4] | [5] | [6] | [8] | [16] | [19] | [20]
inactive: all other assays above

CN1CCN(C2=Nc3ccccc3Sc3ccc(Cl)cc32)CC1
active: [19] 11.2 µM
not listed: [2] | [4] | [12] | [16]
inactive: all other assays above
